# Screen size: about 48,000 compounds; about 13,000 (27%) showed an effect of 50% or more. Some of the results follow.
# System: Wolbachia pipientis
# Test: Anti-Wolbachia Cell-Based Screen
# Type: functional
# Design: scale not given: in the data most compounds retested in dose-response had high values
# Details: 5 µM
row,SMILES,Percent Effect [%]
1,COCCc1noc(CN2CCOC(Cn3cc(C)cn3)C2)n1 (centres undefined),92.63
2,COC1CCN(C(=O)CC2CCCC2)CC(=O)N(C)c2ccccc21 (centres undefined),104.1
3,COc1ccccc1OC1CN(C(=O)C(c2ccccc2F)N(C)C)C1 (centres undefined),10.69
4,CN(Cc1ccccc1F)C(=O)CS(=O)(=O)Cc1ccc(Cl)c(Cl)c1,6.215
5,Cc1nsc(NC(=O)NC2(CN3CCOCC3)CCCCC2)n1,1.675
6,CC(C)c1nnc2n1CCN(C(=O)c1cn(-c3ccccc3)nn1)C2,113.1
7,CCc1nc(CN2CCOC(Cn3nc(C)nc3C)C2)no1 (centres undefined),5.512
8,CC(C)CN1CCc2c(CN(C)Cc3ccco3)cncc2C1.Cl.Cl.Cl,112.5
9,O=C(c1ccc2c(c1)OCO2)N1C[C@H](OCC2CC2)[C@H]2COC[C@H]21,-18.04
10,O=C(NCCc1nnc2n1CCC2)N(Cc1ccco1)C1CCCC1,-12.78
11,CCNC(=O)CCN1CCC(c2cc(N3CCOCC3)nc(C)n2)CC1,2.574
12,CCn1nnc(NCc2cc(Br)cc(Br)c2OC)n1,107.9
13,CCC(=O)Nc1ccccc1Sc1nc(Br)nn1C,107.5
14,Cc1c(C)n(Cc2ccncc2)c2nc3c(c(N)c12)CCCCC3,23.97
15,COc1ccc(OC)c(CN(C)c2nc3c(cnn3C)c(=O)[nH]2)c1,-18.11
16,O=S(=O)(CC1CC1)c1ncc(CN2CCSCC2)n1CC1CCCO1 (centres undefined),-0.6342
17,CN1N=C(C(=O)N2CCCC(CCc3ccccc3F)C2)CCC1=O (centres undefined),-18.53
18,NCc1ccnc(Oc2ccccc2)c1,91.83
19,CC(C)CNC(=O)[C@H]1CCS(=O)(=O)[C@@H]2CN(CC(C)C)C[C@H]12.O=C(O)C(F)(F)F,102.6
20,O=C(NC[C@H]1OC[C@@H](NC2CCC(F)(F)CC2)[C@@H]1O)N1CCOCC1,-13.75
21,CCN(Cc1cccc(F)c1)Cn1nc(C)c2c(C)onc2c1=O,123.6
22,Cc1cnn(CC2CCCN2CCCc2nc3ccccc3o2)c1 (centres undefined),11.07
23,COc1ccc(C2CCCN2C(=O)NCCNc2ncccn2)cc1 (centres undefined),-12.53

row,SMILES,Percent Effect [%]
1,CC[C@@H]1N(CC2CC2)CCC[C@]12CCC(=O)N2CCOC.O=C(O)C(F)(F)F,-7.54
2,O=C(C1CCCO1)N1CCC2(CC1)COCCN(Cc1ccncc1)C2.O=C(O)C(F)(F)F.O=C(O)C(F)(F)F (centres undefined),-9.895
3,CN(CC1=CCCN(Cc2cccc(C#N)c2)C1)C(=O)c1ccco1,6.358
4,Cc1cc(SC(C)(C)C)ccc1NC(=O)CNC(N)=O,-8.144
5,CCCc1nc(C(=O)NCCN2CCC(c3ccccc3C)C2)cs1 (centres undefined),-11.15
6,CCOc1cc(N2CCN(C(=O)c3ccc(OC)cc3)CC2)nc(C)n1,6.189
7,Cc1ccc(OCCNC(=O)C(C)n2cncn2)cc1 (centres undefined),-5.656
8,O=C(Nc1cc(C2CCOCC2)[nH]n1)c1cscn1,-9.479
9,CCNC(=O)N1CCC(NC(=O)NCCc2cccc(C)c2)C1 (centres undefined),-4.75
10,Cc1cnn(C2CCCN(C(=O)CCNS(C)(=O)=O)C2)c1 (centres undefined),109.1
11,O=C1[C@H]2CN(c3cnccn3)C[C@H]2CN1CC1CC1,-18.33
12,O=C(CCc1ccsc1)N1CCCCC1Cn1cccn1 (centres undefined),114.6
13,CCN1C(=O)C[C@@H]2[C@@H]1CCN2S(=O)(=O)c1ccccc1,-17.79
14,Cc1cc2nc(CO[C@H]3CN(C)C[C@H]3F)[nH]c2cc1C,-14.61
15,O=C(CN1CCCC1Cn1cncn1)NCCOc1cccc(F)c1 (centres undefined),0.2795
16,CNc1ccc(CC2CCCN(Cc3c[nH]cn3)C2)nn1 (centres undefined),113.9
17,CC(=O)N1CCN(Cc2cccc3c2sc2ccccc23)CC(O)C1 (centres undefined),-0.8612
18,O=C1NC(c2ccccc2)=N[C@@]12CC[C@@H]1CN(Cc3ccncc3)C[C@@H]12,-3.809
19,CCc1nc(NS(=O)(=O)c2ccc(F)cc2Cl)no1,2.388
20,Cc1cc(C(=O)N2CCc3c(CN(C)C)nn(C)c3C2)[nH]n1,109.1
21,O=C(c1cccnc1)N1CCC2(CNS(=O)(=O)c3cnccc3O2)C1 (centres undefined),123.8
22,CC(C)(C)OC(=O)N1CCCN1C(=O)c1cccc2cc[nH]c12,-15.66
23,CN(C)c1cc2c(nn1)CCN(C(=O)c1ccc(-n3cccn3)nc1)C2,103.2

row,SMILES,Percent Effect [%]
1,CC(C)n1ccc(C(=O)N2CCCC(n3cncn3)C2)n1 (centres undefined),105.9
2,CCn1ccnc1C1CCCN(c2nccc3ccccc23)C1 (centres undefined),-22.2
3,CN(C)CCN1CC(C(=O)N2CCC(c3cc(=O)[nH]cn3)CC2)CC1=O (centres undefined),11.42
4,CC(=O)NCCC(=O)NCc1ccc(Br)cc1Cl,-2.805
5,CC(C)c1nnc(NC(=O)NCc2ccc(CO)c(F)c2)s1,-3.606
6,O=C(NCCc1c[nH]cn1)c1ccc2c(c1)C(=O)N(C1CC1)C2=O,25.9
7,Cc1ccc(C(=O)N2CCc3ncc(Cn4cccn4)n3CC2)o1,95.36
8,Cn1ccnc1C1CCN(S(=O)(=O)c2ccc3c(c2)OCCO3)CC1,-44.72
9,CC(C)(C)c1cc(CN2CC[C@@H](NC(=O)c3cccnc3)[C@H](O)C2)n[nH]1,-14.75
10,CS(=O)(=O)NC[C@]12COC[C@H]1CN(C(=O)N1CCCC1)C2,88.05
11,CC1(C)CN(Cc2csc(CS(C)(=O)=O)n2)Cc2ccccc21,-1.783
12,CC(C)Oc1cccc(F)c1C(C(=O)O)N(C)Cc1ccon1 (centres undefined),-4.815
13,COC[C@@]12CCO[C@@H]1CCN(Cc1ccccc1OC)C2.O=C(O)C(F)(F)F,-18.26
14,CN(C)C(=O)C1CCCN1c1ncnc2ccsc12 (centres undefined),11.36
15,COC[C@@]12CCO[C@@H]1CCN(Cc1ccccc1F)C2.O=C(O)C(F)(F)F,-5.713
16,COCCCC(=O)Nc1cc(Cl)c(Cl)cn1,-20.73
17,CCc1n[nH]c(C2CN(CC(=O)N(C)Cc3ccco3)CCO2)n1 (centres undefined),-22.35
18,CCC1=N[C@@]2(CC[C@@H]3CN(Cc4cccc(Cl)c4)C[C@@H]32)C(=O)N1C.O=C(O)C(F)(F)F,95.01
19,Fc1ccc(CN2CCCC2Cn2cccn2)c2ncccc12 (centres undefined),-3.711
20,Cc1c(C(=O)O)nnn1-c1cccc2cccnc12,-7.776
21,COc1nc2c(cc1C(=O)NCc1nc(CSC)no1)CCC2,-10.56
22,COCC1CC2(CCN(Cc3ccc(OC)cc3)CC2)CN1C(C)C.O=C(O)C(F)(F)F.O=C(O)C(F)(F)F (centres undefined),-13.29
23,O=C(C1CC12CCC2)N1CCC(n2cc(-c3ccsc3)nn2)CC1 (centres undefined),-51.66

# Reference: ChEMBL document CHEMBL3988442, “University of Dundee, Small-Polar-MMV Screening Library” (2021)
